The sample as a whole holds a higher share of hits than the screen did.
Pf apPOL block: Pf-apPOL inhibitors, biochemical, fluorescence; Plasmodium falciparum apicoplast DNA polymerase (apPOL); inhibition, % at 10 µM; Recombinant Pf-apPOL, molecular beacon fluorescence, 1.5 h; 210,000 compounds, 0.25% hits
mHTT-CaM PPI inh: mutant huntingtin-calmodulin interaction inhibitors – biochemical, AlphaScreen, primary screen | P42858 | AlphaScreen His-mHTT/GST-CaM binding, luminescence | inhibition, % at 15 µM | 190,000 compounds, 3.6% hits | AID 1671202, 2021;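 note: 0% = both proteins with DMSO and 100% = one protein alone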
Target sequence (P42858 whole entry, looked up, stated change not applied): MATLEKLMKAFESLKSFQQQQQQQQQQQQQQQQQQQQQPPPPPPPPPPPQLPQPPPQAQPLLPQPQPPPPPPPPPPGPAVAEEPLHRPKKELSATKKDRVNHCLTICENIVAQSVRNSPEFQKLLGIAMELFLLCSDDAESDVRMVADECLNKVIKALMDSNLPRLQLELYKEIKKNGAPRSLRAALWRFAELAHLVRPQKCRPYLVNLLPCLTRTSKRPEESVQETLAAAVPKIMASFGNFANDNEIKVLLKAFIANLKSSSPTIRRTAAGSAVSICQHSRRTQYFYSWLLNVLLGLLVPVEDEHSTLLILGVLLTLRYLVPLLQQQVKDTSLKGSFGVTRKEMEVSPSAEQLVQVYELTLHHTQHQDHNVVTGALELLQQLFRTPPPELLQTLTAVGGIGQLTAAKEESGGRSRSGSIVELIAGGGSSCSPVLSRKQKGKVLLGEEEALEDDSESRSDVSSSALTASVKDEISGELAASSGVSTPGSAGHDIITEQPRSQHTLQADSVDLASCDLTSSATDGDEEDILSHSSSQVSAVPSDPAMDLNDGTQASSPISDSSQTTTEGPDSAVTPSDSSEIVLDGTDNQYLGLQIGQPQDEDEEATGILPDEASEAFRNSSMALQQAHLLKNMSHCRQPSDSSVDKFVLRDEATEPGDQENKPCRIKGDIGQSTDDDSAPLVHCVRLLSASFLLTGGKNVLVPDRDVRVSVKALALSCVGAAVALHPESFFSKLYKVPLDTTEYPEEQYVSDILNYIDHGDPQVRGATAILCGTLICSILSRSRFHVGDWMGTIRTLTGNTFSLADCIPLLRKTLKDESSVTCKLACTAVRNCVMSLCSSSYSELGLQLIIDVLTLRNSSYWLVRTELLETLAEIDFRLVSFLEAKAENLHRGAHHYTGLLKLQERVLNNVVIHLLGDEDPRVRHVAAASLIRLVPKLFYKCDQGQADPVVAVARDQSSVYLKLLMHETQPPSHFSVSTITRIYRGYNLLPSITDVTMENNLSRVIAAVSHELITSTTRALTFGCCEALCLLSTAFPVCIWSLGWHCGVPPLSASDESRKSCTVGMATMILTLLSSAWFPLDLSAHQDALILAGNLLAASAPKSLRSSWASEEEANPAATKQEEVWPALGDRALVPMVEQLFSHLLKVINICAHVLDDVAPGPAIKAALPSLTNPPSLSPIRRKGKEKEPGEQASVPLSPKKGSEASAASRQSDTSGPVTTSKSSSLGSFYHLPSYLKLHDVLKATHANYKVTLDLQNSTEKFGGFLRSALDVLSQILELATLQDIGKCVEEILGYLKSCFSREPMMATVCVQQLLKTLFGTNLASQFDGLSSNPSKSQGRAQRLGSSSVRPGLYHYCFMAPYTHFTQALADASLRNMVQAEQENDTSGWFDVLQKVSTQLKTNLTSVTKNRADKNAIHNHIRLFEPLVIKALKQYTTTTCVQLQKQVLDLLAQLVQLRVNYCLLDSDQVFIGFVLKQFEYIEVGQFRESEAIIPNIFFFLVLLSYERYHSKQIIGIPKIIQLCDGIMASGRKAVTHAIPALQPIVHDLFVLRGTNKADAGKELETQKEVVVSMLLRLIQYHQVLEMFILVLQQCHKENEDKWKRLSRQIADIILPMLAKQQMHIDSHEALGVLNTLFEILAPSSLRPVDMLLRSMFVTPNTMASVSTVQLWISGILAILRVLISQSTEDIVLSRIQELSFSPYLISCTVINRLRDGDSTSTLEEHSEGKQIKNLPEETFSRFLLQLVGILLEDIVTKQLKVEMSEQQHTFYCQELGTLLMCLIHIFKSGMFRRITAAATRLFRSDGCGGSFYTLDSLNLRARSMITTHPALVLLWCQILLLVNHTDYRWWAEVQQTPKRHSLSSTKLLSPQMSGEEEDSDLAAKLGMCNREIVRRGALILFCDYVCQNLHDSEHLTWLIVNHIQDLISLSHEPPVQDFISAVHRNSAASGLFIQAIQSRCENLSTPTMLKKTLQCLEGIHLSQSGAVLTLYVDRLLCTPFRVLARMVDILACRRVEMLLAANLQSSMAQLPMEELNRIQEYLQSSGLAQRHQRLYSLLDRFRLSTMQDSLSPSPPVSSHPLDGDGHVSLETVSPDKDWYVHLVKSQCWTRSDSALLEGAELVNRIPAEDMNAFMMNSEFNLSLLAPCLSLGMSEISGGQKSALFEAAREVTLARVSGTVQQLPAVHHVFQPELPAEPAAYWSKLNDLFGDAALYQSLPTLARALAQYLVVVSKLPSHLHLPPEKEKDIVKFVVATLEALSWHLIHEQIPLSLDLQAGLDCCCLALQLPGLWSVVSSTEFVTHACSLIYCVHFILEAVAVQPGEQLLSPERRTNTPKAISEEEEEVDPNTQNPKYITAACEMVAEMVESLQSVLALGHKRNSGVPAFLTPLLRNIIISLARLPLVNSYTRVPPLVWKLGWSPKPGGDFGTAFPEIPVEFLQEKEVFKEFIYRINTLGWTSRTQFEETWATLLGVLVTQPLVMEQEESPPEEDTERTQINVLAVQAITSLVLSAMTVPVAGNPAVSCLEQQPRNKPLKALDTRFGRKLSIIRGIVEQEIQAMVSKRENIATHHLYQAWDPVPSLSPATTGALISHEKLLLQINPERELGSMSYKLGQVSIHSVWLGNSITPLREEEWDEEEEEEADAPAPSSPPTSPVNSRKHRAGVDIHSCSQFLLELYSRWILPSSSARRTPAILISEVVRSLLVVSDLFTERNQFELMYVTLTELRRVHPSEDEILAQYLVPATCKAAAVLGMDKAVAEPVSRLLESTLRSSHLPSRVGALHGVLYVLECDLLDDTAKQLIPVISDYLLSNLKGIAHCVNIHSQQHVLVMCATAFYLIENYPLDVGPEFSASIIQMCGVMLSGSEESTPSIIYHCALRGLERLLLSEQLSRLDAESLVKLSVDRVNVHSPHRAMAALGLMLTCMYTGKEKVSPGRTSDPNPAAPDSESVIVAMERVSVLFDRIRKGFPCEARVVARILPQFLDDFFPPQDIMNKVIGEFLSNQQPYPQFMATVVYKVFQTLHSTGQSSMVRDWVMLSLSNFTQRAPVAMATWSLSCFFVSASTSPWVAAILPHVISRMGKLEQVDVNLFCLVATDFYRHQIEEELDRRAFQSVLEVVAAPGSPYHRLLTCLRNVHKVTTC
Numbers without * were called inactive; / = no result shown. Cut-off read from the data, not from the text of the source: active = inhibition above about 50%; inactive = the rest.

SMILES	Pf apPOL block	mHTT-CaM PPI inh
O=S(=O)(c1ccccc1)N1CCN(S(=O)(=O)c2ccccc2)C1	8.4	-7.0
COc1ccc2c(c1)c1c3n2CCN=C3N(C)CC1	-6.1	-3.8
CN(C)c1ccc(C(=O)N2CCC(CCOc3cccc(F)c3)CC2)cc1	-4.1	15.0
O=C1CC(NCc2ccccn2)C(=O)N1c1ccc(F)cc1 (stereo not given)	-1.6	100.3*
Cc1cc(C)c(S(=O)(=O)N=C2C=CC(=O)C(Br)=C2)c(C)c1	-4.5	53.0*
Cn1c(=O)c(-c2nc(-c3cccc(F)c3)no2)c(O)c2ccc(F)cc21	2.1	-4.2
CCS(CC)=NS(=O)(=O)c1ccc([N+](=O)[O-])cc1	-5.9	/
O=C(CC1Sc2ccccc2NC1=O)Nc1ccc(C(F)(F)F)cc1 (stereo not given)	-7.4	7.0
CCOc1ccccc1N1CCN(c2nccn3cncc23)CC1	-14.9	53.5*
COc1ccc(-c2nc3cccnc3n2C2CCN(C(=O)c3ccc(C)s3)C2)cc1 (stereo not given)	-5.6	65.0*
CC(=O)NC(c1ccco1)c1cc(Cl)c2cccnc2c1O (stereo not given)	-3.8	100.0*
O=S(=O)(c1ccc2c(c1)CCCC2)N1CCCC1c1nc(-c2ccccc2)no1 (stereo not given)	2.2	-23.5
CNC(=O)c1cccc2c1CCN2C(=O)c1ccc(F)cc1	-0.8	-5.3
O=C(CCCc1ccccc1)N1CCCn2nc(-c3ccc(Cl)cc3)cc2C1	0.1	88.2*
CN(C)CCCNc1c([N+](=O)[O-])c(=O)oc2ccccc12	5.8	-1.0
CC(C)(C)c1ccc(S(=O)(=O)N=C2C=CC(=O)c3ccccc32)cc1	7.5	94.0*
COc1ccc(-c2nc3cccnc3n2C2CCN(C(=O)NC(C)C)C2)cc1 (stereo not given)	-2.9	0.9
CN(c1ccc(F)cc1)S(=O)(=O)c1ccc2[nH]cc(C(=O)O)c(=O)c2c1	-4.7	8.0
O=C(Nc1ccccc1Cl)C(c1ccccc1)c1ccccc1	-8.8	-26.9
COc1ccc(NC(=O)c2ccc(CN3CCOCC3)cc2)cc1	-0.5	-5.4
CCC(C)NC(=O)CSc1nc2n[nH]c(C)c2c(=N)n1-c1ccc(OC)cc1 (stereo not given)	-4.0	48.0
O=C(O)CCC(=O)Nc1ccc(Br)c2cccnc12	-7.7	3.0
CN(C)c1ccc(/C=C/C=C2/SC(=N)NC2=O)cc1	1.6	62.0*
COc1cccc(C(=O)NC(c2ccccc2)c2cc(Cl)c3cccnc3c2O)c1 (stereo not given)	2.0	54.0*
COc1ccccc1CC(=O)N1CCCC1c1ccc(Cl)cc1 (stereo not given)	-2.4	59.2*
SMILES	Pf apPOL block	mHTT-CaM PPI inh
Cc1c(C)c(C)c(C(=O)c2c(Cl)c(Cl)c(Cl)c(Cl)c2C(=O)O)c(C)c1C	14.5	/
CN(C)c1ccc(Nc2nc(-c3ccncc3)cs2)cc1	-0.7	38.9
O=[N+]([O-])c1ccc(N2CCN(Cc3ccccc3)CC2)cc1NC1CC1	-6.6	26.6
COc1ccc(C)cc1NC(=O)CCC1CCN(c2cc(NC3CC3)ncn2)CC1	-3.4	39.2
Cc1ccc(S(=O)(=O)N2CCCC(C)(C(=O)NCc3ccc(F)cc3)C2)cc1 (stereo not given)	0.0	-1.6
C=CCN1C(=O)C(O)(CC(=O)c2ccc(C)cc2C)c2ccccc21 (stereo not given)	-1.8	60.0*
O=C(Nc1ccc(F)cc1)C1CCC(CNS(=O)(=O)c2cccs2)CC1 (stereo not given)	-1.8	-2.0
COc1ccc(N2C=C(C#N)S(=O)(=O)c3ccc(Cl)cc32)c(C)c1	-4.5	-5.5
N#CC(=CNc1ccccn1)C(=O)c1ccccc1	0.8	/
COc1cccc(OCCCCOc2cc(C=O)ccc2OC)c1	-3.4	-91.4
C#CCOc1ccc(/C=C2\C(=O)ON=C2C)cc1OCC	-6.0	51.0*
Cc1ccc(N2CC(C(=O)NCc3nn(C)c4ccccc34)CC2=O)cc1 (stereo not given)	2.8	-7.9
COc1cc(/C=C2\C(=O)N(c3ccc(C(=O)O)cc3)N=C2C(F)(F)F)ccc1OCC(C)C	0.1	74.0*
COc1ccc(C2CC(=O)Nc3n[nH]c(-c4ccccc4)c32)c(OC)c1 (stereo not given)	1.0	80.4*
Cc1nn(C)cc1C(=O)N(C)C1CCN(C)CC1	-9.0	-8.1
O=C(CCC(=O)N1CC2CCCN2c2ccccc21)NCCN1CCCCCC1 (stereo not given)	-5.4	40.6
CCOc1ccc(-c2cccc(NC(=O)c3ccc(F)cc3F)c2)nn1	1.9	-0.7
O=C(Nc1cc(S(=O)(=O)C(F)(F)F)ccc1Cl)c1cccnc1	-1.1	-7.0
COc1cc(C2=N/C(=C\c3cccc(Br)c3)C(=O)O2)cc(OC)c1OC	-0.9	3.0
O=C(CCSc1ccccc1)NC1CCCCC1	-10.2	-6.5
CN(C)c1cccc(C(=O)N2CCC(n3cnc4ccc(F)cc43)CC2)c1	-3.4	50.9*
COc1ccc(C=Nc2ccc3c(c2)nc(C)n3C)cc1	69.0*	6.0
CCc1nc2c(c(=O)n1CC(=O)Nc1cc(C)ccc1C)CN(Cc1ccccc1)CC2	2.1	5.0
O=C(NCCc1ccc(Cl)cc1)c1cc(-c2cccnc2)nc2ccccc12	-7.3	58.0*
Cc1ccc(NC(=O)CN2CCC3(CC2)N=C(c2ccccc2)C(=O)N3)c(Cl)c1	2.9	17.9
SMILES	Pf apPOL block	mHTT-CaM PPI inh
N#Cc1ccc(C(=O)N2CCC(c3nc(CCNC(=O)C4CC4)cs3)CC2)cc1	-0.3	14.8
CC1C2NC(=O)N(CCc3ccccc3)C1(C)Oc1ccc(Br)cc12 (stereo not given)	-4.4	5.0
CC(C)NC(=O)c1ccc(OCC2CCCN(C(=O)C3CCCC3)C2)cc1 (stereo not given)	-4.8	-0.2
O=C(Nc1ccc(N2CCCC2)cc1)c1cc(Br)ccc1Cl	0.1	86.3*
Nc1ccc([N+](=O)[O-])cc1C(=O)NNC(=O)c1ccco1	68.3*	/
Cc1c(Cl)cccc1S(=O)(=O)N1CCCC(C)(C(=O)NCc2ccc(F)cc2)C1 (stereo not given)	0.2	86.2*
O=C(Nc1c2c(nn1-c1ccc(Cl)cc1)CSC2)c1ccc2c(c1)OCO2	-3.2	27.0
Cc1ccc(Cn2cc(CCC(=O)NCc3ccco3)c3ccccc32)cc1	-13.8	15.0
COc1cc(OC)c2ccc(=O)oc2c1C(CC(=O)N1CCOCC1)c1ccc2c(c1)OCO2 (stereo not given)	-6.7	12.2
O=C(C=NNc1ccccc1)Nc1ccccc1C(=O)O	88.5*	/
Cc1ccccc1CC(=O)N1CCN(c2cc(-c3cccnc3)[nH]n2)CC1	-1.7	-5.7
Cc1ccc([N+](=O)[O-])cc1NC(=O)c1cnc2scc(C)n2c1=O	-2.1	7.0
Cc1ccccc1S(=O)(=O)N1CCC(c2cc(N)on2)CC1	-8.2	2.0
CC(NC(=O)c1ccco1)C(=O)O (stereo not given)	1.0	-0.2
COc1nc(N)c(C#N)c(-c2ccc3c(c2)OCO3)c1C#N	-19.0	40.0
COc1cc(OC)c2ccc(=O)oc2c1C(CCN1CCCC(C)C1)c1ccc(N(C)C)cc1 (stereo not given)	-1.1	54.1*

Screening data (PubChem)
